Measurements taken from PubChem BioAssay AID1159580 (chemical genetic matrix, 2015).
The whole screen tested about 5,500 compounds, of which about 2,000 (36%) were called active. About 18% were inconclusive and are not listed. Cut-off read from the data, not from the text of the source: active = normalized growth mostly below about 0.91 (no sharp cut-off); inconclusive = no clear call, values can overlap the other calls; inactive = mostly above about 0.92. The list shows a part of the results.

Assay: chemical genetic growth profiling, strain panel (AID 1159580);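 note: tested at 20 µM; growth read once vehicle control cultures reached saturation at 30 °C; 1 = growth at the plate median or of vehicle wells; lower values mean less growth of the strain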
Details: growth OD

Measured: normalized growth

COc1ccc2cc([C@H](C)CO)ccc2c1
inactive: S. cerevisiae deletion strains, locus YJR066W, strain TOR1, hits give low values 0.935 | S. cerevisiae deletion strains, locus YJR075W, strain HOC1, hits give low values 0.998 | S. cerevisiae deletion strains, locus YKL009W, strain mrt4, hits give low values 0.935 | S. cerevisiae deletion strains, locus YKL068W, hits give low values 0.975 | S. cerevisiae deletion strains, locus YKL085W, strain MDH1 (second series), hits give low values 0.949 | S. cerevisiae deletion strains, locus YKL085W, strain MDH1, hits give low values 0.949 | S. cerevisiae deletion strains, locus YKL160W, strain elf1, hits give low values 1 | S. cerevisiae deletion strains, locus YKL190W, strain CNB1, hits give low values 0.995 | S. cerevisiae deletion strains, locus YKR001C, strain vps1, hits give low values 0.97 | S. cerevisiae deletion strains, locus YKR026C, strain gcn3, hits give low values 1.01 | S. cerevisiae deletion strains, locus YKR091W, strain srl3, hits give low values 1.01 | S. cerevisiae deletion strains, locus YLL001W, strain dnm1, hits give low values 1.01 | S. cerevisiae deletion strains, locus YLL026W, hits give low values 1.01 | S. cerevisiae deletion strains, locus YLL041C, strain sdh2, hits give low values 1.01 | S. cerevisiae deletion strains, locus YLR027C, strain aat2, hits give low values 1.01 | S. cerevisiae deletion strains, locus YLR039C, strain RIC1, hits give low values 0.991 | S. cerevisiae deletion strains, locus YLR058C, strain SHM2, hits give low values 0.977 | S. cerevisiae deletion strains, locus YLR102C, strain apc9, hits give low values 0.966 | S. cerevisiae deletion strains, locus YLR113W, strain HOG1, hits give low values 0.929 | S. cerevisiae deletion strains, locus YLR221C, strain rsa3, hits give low values 1.01 | S. cerevisiae deletion strains, locus YLR258W, strain gsy2, hits give low values 1.01 | S. cerevisiae deletion strains, locus YLR262C, strain YPT6 (second series), hits give low values 1.01 | S. cerevisiae deletion strains, locus YLR262C, strain YPT6, hits give low values 0.9 | S. cerevisiae deletion strains, locus YLR268W, strain sec22, hits give low values 1.03 | S. cerevisiae deletion strains, locus YLR320W, strain mms22, hits give low values 1.02 | S. cerevisiae deletion strains, locus YLR330W, strain CHS5, hits give low values 0.992 | S. cerevisiae deletion strains, locus YLR342W, strain FKS1 (second series), hits give low values 0.969 | S. cerevisiae deletion strains, locus YLR342W, strain FKS1, hits give low values 1.01 | S. cerevisiae deletion strains, locus YLR357W, strain rsc2, hits give low values 1 | S. cerevisiae deletion strains, locus YLR370C, strain arc18, hits give low values 1.01 | S. cerevisiae deletion strains, locus YLR371W, strain rom2, hits give low values 0.918 | S. cerevisiae deletion strains, locus YLR384C, strain iki3, hits give low values 1.01 | S. cerevisiae deletion strains, locus YLR418C, strain cdc73, hits give low values 0.968 | S. cerevisiae deletion strains, locus YML016C, strain PPZ1, hits give low values 0.989 | S. cerevisiae deletion strains, locus YML032C, strain rad52, hits give low values 0.989 | S. cerevisiae deletion strains, locus YML120C, strain ndi1, hits give low values 1.01 | S. cerevisiae deletion strains, locus YMR058W, strain fet3, hits give low values 1.01 | S. cerevisiae deletion strains, locus YMR078C, strain ctf18, hits give low values 0.969 | S. cerevisiae deletion strains, locus YMR125W, strain sto1, hits give low values 1.01 | S. cerevisiae deletion strains, locus YMR129W, hits give low values 1.02 | S. cerevisiae deletion strains, locus YMR205C, strain PFK2, hits give low values 1.02 | S. cerevisiae deletion strains, locus YMR223W, strain ubp8, hits give low values 0.964 | S. cerevisiae deletion strains, locus YMR231W, strain pep5, hits give low values 1.01 | S. cerevisiae deletion strains, locus YMR263W, strain SAP30, hits give low values 0.985 | S. cerevisiae deletion strains, locus YMR307W, strain GAS1, hits give low values 1.04 | S. cerevisiae deletion strains, locus YNL067W, strain RPL9B, hits give low values 0.991 | S. cerevisiae deletion strains, locus YNL071W, strain lat1, hits give low values 1.01 | S. cerevisiae deletion strains, locus YNL128W, strain TEP1, hits give low values 0.979 | S. cerevisiae deletion strains, locus YNL153C, strain GIM3, hits give low values 0.996 | S. cerevisiae deletion strains, locus YNL183C, strain NPR1, hits give low values 0.917 | S. cerevisiae deletion strains, locus YNL209W, strain ssb2, hits give low values 1.01 | S. cerevisiae deletion strains, locus YNL233W, strain BNI4, hits give low values 1.01 | S. cerevisiae deletion strains, locus YNL248C, strain rpa49, hits give low values 0.968 | S. cerevisiae deletion strains, locus YNL250W, strain rad50, hits give low values 0.956 | S. cerevisiae deletion strains, locus YNL271C, strain bni1, hits give low values 0.979 | S. cerevisiae deletion strains, locus YNL298W, strain CLA4, hits give low values 0.949 | S. cerevisiae deletion strains, locus YNL307C, strain MCK1, hits give low values 0.97 | S. cerevisiae deletion strains, locus YNL322C, strain KRE1 (second series), hits give low values 1.01 | S. cerevisiae deletion strains, locus YNL322C, strain KRE1, hits give low values 0.996 | S. cerevisiae deletion strains, locus YNR049C, strain mso1, hits give low values 1.01 | S. cerevisiae deletion strains, locus YNR052C, strain pop2, hits give low values 0.975 | S. cerevisiae deletion strains, locus YOL006C, strain TOP1, hits give low values 0.91 | S. cerevisiae deletion strains, locus YOL012C, strain htz1 1.3 | S. cerevisiae deletion strains, locus YOL147C, strain pex11, hits give low values 0.941 | S. cerevisiae deletion strains, locus YOR001W, strain rrp6, hits give low values 1.02 | S. cerevisiae deletion strains, locus YOR061W, strain CKA2, hits give low values 0.968 | S. cerevisiae deletion strains, locus YOR069W, strain VPS5, hits give low values 0.988 | S. cerevisiae deletion strains, locus YOR070C, strain gyp1, hits give low values 1.01 | S. cerevisiae deletion strains, locus YOR080W, strain dia2, hits give low values 1.01 | S. cerevisiae deletion strains, locus YOR083W, strain WHI5, hits give low values 1.01 | S. cerevisiae deletion strains, locus YOR106W, strain vam3, hits give low values 1 | S. cerevisiae deletion strains, locus YOR136W, strain idh2, hits give low values 0.977 | S. cerevisiae deletion strains, locus YOR144C, strain elg1, hits give low values 0.978 | S. cerevisiae deletion strains, locus YOR184W, strain ser1, hits give low values 0.95 | S. cerevisiae deletion strains, locus YOR231W, strain MKK1, hits give low values 0.937 | S. cerevisiae deletion strains, locus YOR265W, strain rbl2, hits give low values 1.01 | S. cerevisiae deletion strains, locus YOR270C, strain vph1, hits give low values 0.997 | S. cerevisiae deletion strains, locus YOR290C, strain snf2, hits give low values 0.998 | S. cerevisiae deletion strains, locus YOR316C, strain cot1, hits give low values 0.976 | S. cerevisiae deletion strains, locus YPL051W, strain arl3, hits give low values 1.01 | S. cerevisiae deletion strains, locus YPL055C, strain LGE1, hits give low values 0.98 | S. cerevisiae deletion strains, locus YPL078C, strain atp4, hits give low values 1.01 | S. cerevisiae deletion strains, locus YPL106C, strain sse1, hits give low values 1.04 | S. cerevisiae deletion strains, locus YPL240C, strain hsp82, hits give low values 1.01 | S. cerevisiae deletion strains, locus YPL241C, strain CIN2, hits give low values 0.985 | S. cerevisiae deletion strains, locus YPL256C, strain CLN2, hits give low values 0.924 | S. cerevisiae deletion strains, locus YPR119W, strain clb2, hits give low values 0.971 | S. cerevisiae deletion strains, locus YPR141C, strain kar3, hits give low values 0.959 | S. cerevisiae deletion strains, locus YPR163C, strain tif3, hits give low values 0.978 | S. cerevisiae deletion strains, locus YPR167C, strain met16, hits give low values 0.977 | S. cerevisiae deletion strains, strain wtn01, hits give low values 0.968 | S. cerevisiae strains, strain wild type, hits give low values 0.979
